# From PubChem BioAssay (NCATS)
# Records with an inconclusive call do not appear. Active and inactive are the calls of the source. Calls come from the whole dose curve; as a rule, active = well fitted inhibition curve with a large enough effect; inconclusive = small, poorly fitted or top-dose-only effect; inactive = flat fitted curve, though single readings scatter.
# Target: Calcium and integrin-binding protein 1 (Homo sapiens) (UniProt Q99828)
# Test: Primary qHTS for Identification of Calcium Integrin Binding Protein 1 (CIB1) Competitor (AID 1508620);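 note: GST tagged CIB1 binding a fluorescein labelled alphaIIb integrin peptide tracer; top concentration of the series differs between compounds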
# Conditions: CIB1-GST / FITC-alphaIIb peptide fluorescence polarization; series mostly up to 114 µM; activity change, negative = inhibition: at the top concentration
# How it was run: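 Fluorescence polarization competition: CIB1-GST (1 uM final) preincubated with compound 15 min at room temperature, then FITC-labeled alphaIIb peptide (100 nM final) added for another 15 min. Polarization read at Ex 480/Em 540.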
# % is set by controls: 0 for no effect and ±100 for the full control effect.
# Sequence of Calcium and integrin-binding protein 1 (Homo sapiens) (Q99828 whole entry, looked up): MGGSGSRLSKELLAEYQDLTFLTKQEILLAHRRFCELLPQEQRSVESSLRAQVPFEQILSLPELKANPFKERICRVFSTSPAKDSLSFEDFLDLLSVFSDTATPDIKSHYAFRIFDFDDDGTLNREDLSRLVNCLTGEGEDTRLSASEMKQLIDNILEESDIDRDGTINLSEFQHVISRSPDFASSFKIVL
row,SMILES,"activity change, negative = inhibition"
1,O=C(O)c1ccc2c(c1)C(=O)N([C@@H](Cc1ccc(O)cc1)C(=O)O)C2=O,-6.08% (inactive)
2,CN1CCN(c2cccc(Nc3nn4c(=O)c5ccc(C(F)(F)F)cc5nc4s3)c2)CC1,-9.81% (inactive)
3,Cc1cc(C)nc(NC(=S)N2CCN(c3nccc(C(F)(F)F)n3)CC2)c1,-12.7% (inactive)
4,O=C1c2ccccc2C(=O)N1C1CCCCC1,-0.478% (inactive)
5,O=C(Nc1ccc(-c2nc3ccccc3[nH]2)cc1)Nc1ccc2occc2c1,-1.67% (inactive)
6,O=C(Nc1ccccc1)Nc1nnc(-c2ccncc2)s1,6.04% (inactive)
7,COC(=O)c1ccnc(NCc2ccc(O)c3ncccc23)c1,-3.23% (inactive)
8,COc1cccc(Cn2ncc3c4sc(C)cc4n(C)c3c2=O)c1,-1.53% (inactive)
9,CC(C)Oc1cccc(-c2ccnc(N3CCC(C(N)=O)CC3)n2)c1,2.08% (inactive)
10,O=C1CCCC2=C1C(c1[nH]ncc1Cl)N=C(Nc1nc3cc(F)ccc3o1)N2 (configuration not stated),-2.71% (inactive)
11,O=C(CNC(=O)c1ccncc1)OC(C(=O)Nc1cc(C(F)(F)F)ccc1Cl)c1ccccc1 (configuration not stated),0.363% (inactive)
12,O=C(Cc1nnc(-c2cc3ccccc3[nH]2)o1)Nc1cc(C(F)(F)F)ccc1Cl,-4.4% (inactive)
13,COC(=O)C1CCc2sc(NC(=O)Cc3ccccc3)c(C(=O)Nc3ccc(Cl)cc3)c21 (configuration not stated),-3.08% (inactive)
14,CC(C)c1ccccc1-c1nc(NCC2CCN(c3cccnc3)CC2)c2ccccc2n1,95.1% (inactive)
15,FC(F)(F)c1cccc(-c2ccc(CNc3nc(-c4ccccc4C(F)(F)F)nc4ccccc34)cc2)c1,5.29% (inactive)
16,Cc1cnc(-c2ccccc2C2COC2)nc1NCc1ccc(-c2cccnc2)cc1,2.86% (inactive)
17,CC(C)Oc1ccc(-c2csc(N3CCC(C(N)=O)CC3)n2)cc1,-0.484% (inactive)
